In PubChem BioAssay (NCATS):
Results filed as inconclusive are left out. Active and inactive are the calls of the source. Unless noted, the call rests on the fitted dose curve; in most records, active means well fitted curve in the direction sought with a large enough effect; inconclusive means small, poorly fitted or top-dose-only effect, or another doubt; inactive means no such curve, though single readings can be large; an effect the other way counts as inactive or inconclusive.

Legend:
[1] = qHTS for Inhibitors of Plasmodium falciparum (CP250) proliferation (AID 504320);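 further: plate controls were DMSO vehicle for no effect and 0.29 µM artemisinin control for full effect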
Outline: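 Erythrocytes infected with P. falciparum line (0.3% parasitemia, 2.5% hematocrit final) incubated with compounds 72 h at 37 °C, 5% CO2; SYBR Green lysis buffer added, fluorescence read next day. Normalized to 0.29 uM artemisinin and DMSO.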

[2] = target: Atrial natriuretic peptide receptor 1 (Homo sapiens) (UniProt P16066); assay: Natriuretic polypeptide receptor (hNpr1) antagonism - Pilot CMLD screen (AID 1347052; calls by dose curve;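 further: HEK293 cells with hNpr1 stimulated by hNppA peptide at 0.1 nM; cGMP level read as GloSensor luciferase luminescence after agonist stimulation; series mostly up to about 9.2 µM; on the % scale 0 is the no-effect control and ±100 the full control effect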)
[3] = target: N-terminal Xaa-Pro-Lys N-methyltransferase 1 (Homo sapiens) (UniProt Q9BV86); assay: qHTS Assay for Inhibitors of N-terminal methyltransferase 1 (NTMT1): LOPAC validation of the NTMT1 SAHH-coupled ThioGlo3 Assay (AID 1347143);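 further: SAH from peptide methylation measured as thiol fluorescence via SAHH coupling and ThioGlo3; nearly all actives have a fitted effect of over 70% in size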; further: potency means the concentration at half of the fitted maximal effect
Outline: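 Recombinant human NTMT1 (125nM) was pre-incubated 1 min at room temperature with compounds over a concentration range, then a mix of 100uM SAM, 10uM SAHH and 15uM ThioGlo3 (concentrations in added reagent) was added. ThioGlo3 fluorescence (ex 340/em 450nm) after 30 min was normalized to the initial reading.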

Furin (Homo sapiens) = Furin (Homo sapiens) (UniProt P09958); assay: Furin counterscreen qHTS for Zika virus inhibitors (AID 1347149); further: potency means the concentration at half of the fitted maximal effect; nearly all actives have a fitted effect of over 70% in size
Outline: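 Fluorogenic cleavage of BOC-RVRR-AMC (2 microM final, Km ~15 µM) was monitored (ex 340, em 450 nm) at 37C after 15 min RT preincubation of 5 nM furin with compounds in HEPES pH 7.0 buffer with CaCl2 and Triton X-100. Percent inhibition was fitted to a 4-parameter Hill curve.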

[4] = Confirmation and Secondary Assay for Modulators of Hemoglobin Beta Chain Splicing at IVS2 654 locus (AID 910);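 further: HeLa cells stably carrying EGFP split by mutant beta-globin IVS2-654 intron; % of control where 0% means no effect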
Outline: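 HeLa cells stably expressing EGFP interrupted by β-globin IVS2-654 intron, seeded overnight in Opti-MEM/2% FCS, then treated 2 days at 37 °C. Restored splicing read as total peak GFP intensity per well by laser scanning cytometry (488 nm excitation, 500–520 nm emission); 500 nM antisense PNA as control.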

[5] = target: ATP-dependent DNA helicase Q1 (Homo sapiens) (UniProt P46063); assay: qHTS Validation Assay for Inhibitors of RecQ-Like Dna Helicase 1 (RECQ1) (AID 2353);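 further: plate controls were DMSO vehicle for no effect and enzyme-free control for full effect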
Outline: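 50 nM RECQ1T1 preincubated 15 min with compound in Tris pH 8.0 buffer with MgCl2, DTT, Tween-20 and 2.5 ug/ml poly(dI-dC); started with 200 nM TAMRA/BHQ-2 forked duplex and 2 mM ATP. Unwinding read as fluorescence (525/598 nm), two reads 2 h apart.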

[6] = target: M-phase phosphoprotein 8 (Homo sapiens) (UniProt Q99549); assay: qHTS Validation Assay for Inhibitors for MPP8 Chromodomain Interactions with Methylated Histone Tails (AID 488949);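 further: 50 nM MPP8 with 50 nM peptide preformed then compounds added for 30 min; AlphaScreen signal from MPP8 chromodomain bound to biotinylated H3K9me3 peptide; top concentration of the series differs between compounds; on the % scale 0 is the no-effect control and ±100 the full control effect; nearly all actives have a fitted effect of over 55% in size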
Outline: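 50 nM MPP8 + 50 nM b-H3K9me3 peptide, PBS pH 7.4/0.01% Tween-20, 30 min RT; + cpd 30 min RT; + AlphaScreen donor/Ni-chelate acceptor beads 10 ug/mL final, 30 min dark; luminescence read.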

[7] = target: Methanococcus maripaludis chaperonin (MmCpn) (UniProt Q6LX38); assay: High-Throughput Screening for Modulators of Cytosolic Chaperonin Activity: MmCpn Primary Screen (AID 488978);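 further: 50 nM MmCpn enzyme hydrolysing 30 µM ATP at 37 °C; 0% is about no effect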
Outline: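 Steps: chaperonin 50 nM final; add compound, 5 min RT; start with ATP, 30 uM final; hold 10 min at 37C; add ADP Transcreener HTRF reagent, 5 min; read ex 320, em 590 and 665 nm.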

[8] = target: T1, Hexokinase-4 (Homo sapiens) + Glucokinase regulatory protein (Homo sapiens) (UniProt P35557+Q14397); assay: qHTS assay for inhibitors of recombinant human GCK-GKRP interaction: ADP-Glo assay (AID 743206);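 further: plate controls were DMSO plus enzyme for no effect and no enzyme for full effect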
Outline: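 GST-GCK and FLAG-GKRP (15 nM each in the dispensed mix, with 2 uM S6P) react with 0.4 mM ATP and 5 mM glucose (final) in Hepes pH 7.6 for 60 min at room temperature. ADP is measured by ADP-Glo luminescence.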

[9] = target: T1, Hexokinase-4 (Homo sapiens) + Glucokinase regulatory protein (Homo sapiens); assay: qHTS assay for inhibitors of recombinant human GCK-GKRP interaction: HTRF assay (AID 743207);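 further: 0% = DMSO with GCK present and -100% = DMSO wells lacking GCK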
Outline: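 5 nM GST-GCK + 5 nM FLAG-GKRP + 2 uM S6P, pH 7.1 buffer (25 mM Hepes, 2 mM MgCl2, 25 mM KCl, 1 mM DTT, Tween/BSA); pin-transferred cpd; anti-FLAG XL665/anti-GST K; 60 min RT; HTRF.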

[10] = target: Parathyroid hormone/parathyroid hormone-related peptide receptor (Homo sapiens) (UniProt Q03431); assay: qHTS for PTHR1 Agonists: Optimization Screen against the NCGC LOPAC library (AID 1347079);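 further: GloSensor cAMP luminescence in HEK-293 GP2 cells expressing human PTHR1 with IBMX; 0% is about no effect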
Outline: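 Compounds were tested across a qHTS titration. PTHR1-expressing GP2 cells report cAMP rises via GloSensor luminescence after 1 hr compound exposure at 37C with IBMX present.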

[11] = system: Zika virus NS2B-NS3 protease (unlinked); assay: Optimization of GU AMC qHTS for Zika virus inhibitors: Unlinked NS2B-NS3 protease assay (AID 1347151);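 further: series mostly up to about 52 µM; 0% = no-inhibitor control and -100% = no-enzyme control; nearly all actives have a fitted effect of over 80% in size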
Outline: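 Unlinked protease (25 nM final); buffer 10 mM Tris-HCl pH 8.0 + 0.01% Tween 20; AMC substrate; 15 min RT, dark; Δfluorescence normalized to no-inhibitor/no-enzyme controls; 4-parameter Hill fit.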

[12] = system: Zika virus NS2B-NS3 protease; assay: Primary screen GU AMC qHTS for Zika virus inhibitors (AID 1347154);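 further: 0% = no-inhibitor control and -100% = no-enzyme control; nearly all actives have a fitted effect of over 70% in size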
Outline: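 Unlinked Zika NS2B hydrophilic domain–NS3 protease complex at 25 nM in 10 mM Tris-HCl pH 8.0, 0.01% Tween 20, with an AMC peptide substrate. Fluorescence change (340/450 nm) over 15 min at room temperature, normalized to controls, fitted to 4-parameter Hill.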

[13] = system: Zika virus NS2B-NS3 protease (unlinked complex); assay: Primary screen GU Rhodamine qHTS for Zika virus inhibitors: Unlinked NS2B-NS3 protease assay (AID 1347159); further: on the % scale 0 is the no-effect control and ±100 the full control effect; nearly all actives have a fitted effect of over 60% in size
Outline: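 Compounds, tested up to 114 microM, were incubated for 15 minutes with 25 nM unlinked NS2B-NS3 protease at pH 8.0. Cleavage of 1.5 microM Rhodamine110 substrate was then followed by fluorescence for 15 minutes.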

[14] = system: Zika virus NS2B-NS3 protease (linked construct); assay: Primary screen NINDS Rhodamine qHTS for Zika virus inhibitors (AID 1347160); further: on the % scale 0 is the no-effect control and ±100 the full control effect; nearly all actives have a fitted effect of over 55% in size
Outline: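 Percent inhibition, normalized to uninhibited and enzyme-free controls, is fitted to a 4-parameter Hill equation. Fluorescence change comes from a 15-min cleavage of 1.5 microM bis-peptide Rhodamine110 substrate by 25 nM linked NS2B-NS3 at room temperature.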

[15] = target: Lysine-specific demethylase 5B (Homo sapiens) (UniProt Q9UGL1); assay: Optimization screen for KDM5B Histone Demethylases FDH coupled qHTS against the LOPAC library (AID 1347166); further: 0% is about no effect
Outline: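 KDM5BDeltaAP (200nM final) preincubated 10 min with compound, then 12.5uM H3K4Me3, 25uM a-ketoglutarate, ascorbate, Fe(II), NAD+ and FDH added; 50mM HEPES pH 7.5, 0.01% Tween-20. NADH fluorescence (340/450 nm) change over 30 min, room temperature.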

[16] = target: Single-stranded DNA cytosine deaminase (Homo sapiens) (UniProt Q9GZX7); assay: Validation qHTS assay for inhibitors of Activation Induced Cytidine Deaminase (AID): AID signal (AID 1347429); further: on the % scale 0 is the no-effect control and ±100 the full control effect
Outline: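 AID and UDG were combined and compounds added at final up to 114 uM, then DJC20/DJC23 FRET substrate was added for 4 hr at room temperature. NaOH was then added for 30 min before fluorescence was read at 540/590 nm.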

[17] = Primary qHTS for inhibitors of La Crosse Virus (LACV) - induced cell death in SH-SY5Y cells (AID 1508616);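 further: top concentration of the series differs between compounds; 0% = infected DMSO wells and 100% = uninfected DMSO wells; higher means more rescue of cells from virus-induced death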
Outline: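 Luminescent ATP readout (ATPLite 1step, 5 min room temperature) measured rescue from LACV-induced death after 6 days of infection at 0.01 MOI; normalized to infected DMSO wells and uninfected DMSO wells.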

Papain (Carica papaya) = Papain (Carica papaya) (UniProt P00784); assay: Primary qHTS assay for inhibitors of the protease papain (AID 1645873);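 further: papain turnover of Z-FR-AMC read as the AMC fluorescence gain over 10 min; series mostly up to about 50 µM; on the % scale 0 is the no-effect control and ±100 the full control effect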
[18] = target: Rap guanine nucleotide exchange factor 4 (Homo sapiens) (UniProt Q8WZA2); assay: Confirmatory qHTS for antagonist of cAMP-regulated guanine nucleotide exchange factor 4 (EPAC2) (AID 1645885); further: potency means the concentration at half of the fitted maximal effect; nearly all actives have a fitted effect of over 25% in size
[19] = target: Glutathione peroxidase 1 (Homo sapiens) (UniProt P07203); assay: Primary qHTS Assay for Inhibitors of Recombinant Selenoprotein Glutathione Peroxidase 1 (GPX1) (AID 1845191); further: nearly all actives have a fitted effect of over 65% in size
Outline: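 GR-coupled assay: compounds preincubated 30 min at room temperature with GPX1, then reaction started with CHP; final 10 nM GPX1, 1 mM GSH, 0.5 mM CHP, 0.5 mM NADPH, 100 nM GR, 0.01% BSA, pH 7.5 Tris buffer. NADPH fluorescence (340/450 nm) read at 0 and 15 min.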

[20] = target: Phospholipid hydroperoxide glutathione peroxidase GPX4 (Homo sapiens) (UniProt P36969); assay: Primary qHTS Assay for Inhibitors of Recombinant Selenoprotein Glutathione Peroxidase 4 (GPX4) (AID 1845192); details: outcome: dose series up to 50 µM unless noted; further: series mostly up to about 50 µM; on the % scale 0 is the no-effect control and ±100 the full control effect; nearly all actives have a fitted effect of over 65% in size
Outline: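 GR-coupled assay: recombinant GPX4 preincubated 30 min with compound at room temperature; final 200 nM GPX4, 1 mM GSH, 0.5 mM cumene hydroperoxide, 0.5 mM NADPH, 100 nM GR, 0.01% BSA, pH 7.5 Tris. NADPH fluorescence (340/450 nm) read at 0 and 15 min.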

[21] = target: Luciferin 4-monooxygenase (Photinus pyralis) (UniProt P08659); assay: Primary firefly luciferase (FLuc) qHTS assay for identification of artifact compounds. (AID 1845220); further: nearly all actives have a fitted effect of over 60% in size
Outline: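 Enzymatic FLuc inhibition assay: compounds pre-exposed to luciferin/ATP (10 uM each) for 15 min, then purified P. pyralis enzyme at 10 nM added. Read-out: luminescence at 5 min.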

[22] = Primary fluorescence-based thiol-reactive (MSTI) qHTS assay for identification of artifact compounds. (AID 1845221);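 further: series mostly up to about 54 µM; thiol-reactive compounds lower the probe fluorescence signal; nearly all actives have a fitted effect of over 65% in size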
Outline: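 First, 4 uM MSTI in 2% DMSO/PBS pH 7.4 was dispensed; next, compounds were added; then plates sat 1 h at room temperature without light. Finally, emission at 598 nm was recorded.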

[23] = Primary redox qHTS assay for identification of artifact compounds. (AID 1845223);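 further: 0% = DMSO and 100% = reference compound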
Outline: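 Amplex Red (25 uM) and HRP (250 mU/mL) in HBSS, with compounds for 15 min, then 250 uM DTT for 30 min, room temperature, dark. Fluorescence 525/598 nm read; normalized to DMSO and 10 uM DA3003; Hill fit.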

[24] = qHTS drug screen for cell cycle checkpoint inhibitors in PARPi-resistant BRCA-mutant ovarian cancer cell lines. (AID 1963452; calls by dose curve); details: PEO1/OlaR viability, CellTiter-Glo luminescence, 96 h, stronger effect = lower value
Outline: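 PEO1, PEO4 and PEO1/OlaR ovarian cancer cells, 600 per well, exposed 96 h at 37C to a dilution series. Viability read by CellTiter-Glo luminescence, normalized to DMSO and empty wells; activity summarized as Z-AUC.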

Chain of N-terminal Xaa-Pro-Lys N-methyltransferase 1 (Homo sapiens) (Q9BV86 whole entry, looked up): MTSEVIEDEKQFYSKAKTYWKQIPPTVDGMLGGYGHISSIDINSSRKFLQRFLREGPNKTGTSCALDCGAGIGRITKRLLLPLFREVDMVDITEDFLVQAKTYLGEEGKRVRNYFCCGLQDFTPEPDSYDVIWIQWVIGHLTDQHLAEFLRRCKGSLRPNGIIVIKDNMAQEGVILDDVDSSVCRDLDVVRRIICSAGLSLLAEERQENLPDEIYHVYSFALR
Chain of Phospholipid hydroperoxide glutathione peroxidase GPX4 (Homo sapiens) (P36969 whole entry, looked up): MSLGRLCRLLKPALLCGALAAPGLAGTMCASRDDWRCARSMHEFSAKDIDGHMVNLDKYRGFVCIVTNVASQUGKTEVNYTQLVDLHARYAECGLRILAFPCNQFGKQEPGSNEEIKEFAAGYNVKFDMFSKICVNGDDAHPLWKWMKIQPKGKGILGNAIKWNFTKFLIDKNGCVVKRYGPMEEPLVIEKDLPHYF
Chain of Atrial natriuretic peptide receptor 1 (Homo sapiens) (P16066 whole entry, looked up): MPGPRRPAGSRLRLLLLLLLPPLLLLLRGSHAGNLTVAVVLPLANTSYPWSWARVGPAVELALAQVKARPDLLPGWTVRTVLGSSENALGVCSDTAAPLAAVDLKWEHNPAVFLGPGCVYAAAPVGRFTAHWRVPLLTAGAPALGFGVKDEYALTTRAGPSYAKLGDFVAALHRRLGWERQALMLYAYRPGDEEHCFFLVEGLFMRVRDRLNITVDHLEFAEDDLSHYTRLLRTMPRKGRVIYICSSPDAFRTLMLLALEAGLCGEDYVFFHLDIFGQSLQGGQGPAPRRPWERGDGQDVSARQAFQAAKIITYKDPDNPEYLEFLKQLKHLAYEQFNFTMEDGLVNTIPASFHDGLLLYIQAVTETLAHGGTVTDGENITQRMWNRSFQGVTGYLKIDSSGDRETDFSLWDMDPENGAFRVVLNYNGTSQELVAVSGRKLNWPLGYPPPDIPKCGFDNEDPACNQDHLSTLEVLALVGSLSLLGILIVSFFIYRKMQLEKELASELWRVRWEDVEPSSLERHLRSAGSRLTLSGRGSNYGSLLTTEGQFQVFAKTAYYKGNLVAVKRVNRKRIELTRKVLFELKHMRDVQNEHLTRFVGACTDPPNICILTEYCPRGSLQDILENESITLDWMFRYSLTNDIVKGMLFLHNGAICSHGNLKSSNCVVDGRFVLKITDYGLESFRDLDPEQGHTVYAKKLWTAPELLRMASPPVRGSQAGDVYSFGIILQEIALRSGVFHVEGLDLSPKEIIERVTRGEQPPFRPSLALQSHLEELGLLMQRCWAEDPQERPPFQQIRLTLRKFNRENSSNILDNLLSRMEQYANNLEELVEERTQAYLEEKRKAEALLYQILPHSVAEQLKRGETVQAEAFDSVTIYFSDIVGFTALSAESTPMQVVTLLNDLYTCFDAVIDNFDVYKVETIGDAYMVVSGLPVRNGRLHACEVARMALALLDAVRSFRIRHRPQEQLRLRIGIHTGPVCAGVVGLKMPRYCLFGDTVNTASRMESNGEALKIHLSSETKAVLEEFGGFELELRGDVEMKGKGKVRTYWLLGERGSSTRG
Chain of Glutathione peroxidase 1 (Homo sapiens) (P07203 whole entry, looked up): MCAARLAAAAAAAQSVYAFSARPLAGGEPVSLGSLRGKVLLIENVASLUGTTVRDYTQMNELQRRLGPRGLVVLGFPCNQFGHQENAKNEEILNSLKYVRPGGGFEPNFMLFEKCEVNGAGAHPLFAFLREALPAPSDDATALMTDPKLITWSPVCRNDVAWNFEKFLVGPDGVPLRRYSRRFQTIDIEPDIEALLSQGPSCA
Chain of M-phase phosphoprotein 8 (Homo sapiens) (Q99549 whole entry, looked up): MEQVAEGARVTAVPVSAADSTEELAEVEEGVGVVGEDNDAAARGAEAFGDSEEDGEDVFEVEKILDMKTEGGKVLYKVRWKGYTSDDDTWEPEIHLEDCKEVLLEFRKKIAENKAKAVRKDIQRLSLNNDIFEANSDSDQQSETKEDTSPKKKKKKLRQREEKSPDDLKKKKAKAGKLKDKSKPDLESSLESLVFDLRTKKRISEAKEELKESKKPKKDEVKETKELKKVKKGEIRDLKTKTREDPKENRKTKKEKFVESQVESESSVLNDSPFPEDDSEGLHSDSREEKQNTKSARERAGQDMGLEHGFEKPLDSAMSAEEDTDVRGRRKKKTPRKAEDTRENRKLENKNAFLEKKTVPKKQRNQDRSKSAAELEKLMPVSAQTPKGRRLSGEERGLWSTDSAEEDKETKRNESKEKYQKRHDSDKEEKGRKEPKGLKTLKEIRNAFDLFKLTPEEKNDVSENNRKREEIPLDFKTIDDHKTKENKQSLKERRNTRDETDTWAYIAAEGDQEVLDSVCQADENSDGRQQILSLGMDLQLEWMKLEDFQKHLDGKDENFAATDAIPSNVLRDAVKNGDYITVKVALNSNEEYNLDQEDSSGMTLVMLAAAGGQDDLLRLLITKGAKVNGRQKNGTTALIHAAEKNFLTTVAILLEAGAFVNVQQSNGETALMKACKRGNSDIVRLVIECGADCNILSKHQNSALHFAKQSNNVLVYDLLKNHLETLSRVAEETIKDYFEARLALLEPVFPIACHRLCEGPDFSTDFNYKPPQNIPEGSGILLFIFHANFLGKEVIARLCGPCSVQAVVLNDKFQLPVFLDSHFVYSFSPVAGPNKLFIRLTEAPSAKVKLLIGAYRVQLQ
T1 sequence (P35557 whole entry, looked up): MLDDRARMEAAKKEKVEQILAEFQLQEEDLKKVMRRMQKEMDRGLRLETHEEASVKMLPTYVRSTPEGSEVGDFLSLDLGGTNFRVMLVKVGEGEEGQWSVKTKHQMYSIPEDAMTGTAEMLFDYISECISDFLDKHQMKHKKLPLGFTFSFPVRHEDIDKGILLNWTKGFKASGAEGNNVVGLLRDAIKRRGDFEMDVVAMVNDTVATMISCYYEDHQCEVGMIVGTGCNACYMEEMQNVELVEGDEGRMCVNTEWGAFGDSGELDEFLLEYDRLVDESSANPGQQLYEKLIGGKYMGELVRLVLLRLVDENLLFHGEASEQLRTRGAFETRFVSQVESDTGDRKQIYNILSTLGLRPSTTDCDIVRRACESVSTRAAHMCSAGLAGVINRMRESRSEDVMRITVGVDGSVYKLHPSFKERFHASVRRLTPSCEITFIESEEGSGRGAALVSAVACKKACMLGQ
T1 sequence (Q14397 whole entry, looked up): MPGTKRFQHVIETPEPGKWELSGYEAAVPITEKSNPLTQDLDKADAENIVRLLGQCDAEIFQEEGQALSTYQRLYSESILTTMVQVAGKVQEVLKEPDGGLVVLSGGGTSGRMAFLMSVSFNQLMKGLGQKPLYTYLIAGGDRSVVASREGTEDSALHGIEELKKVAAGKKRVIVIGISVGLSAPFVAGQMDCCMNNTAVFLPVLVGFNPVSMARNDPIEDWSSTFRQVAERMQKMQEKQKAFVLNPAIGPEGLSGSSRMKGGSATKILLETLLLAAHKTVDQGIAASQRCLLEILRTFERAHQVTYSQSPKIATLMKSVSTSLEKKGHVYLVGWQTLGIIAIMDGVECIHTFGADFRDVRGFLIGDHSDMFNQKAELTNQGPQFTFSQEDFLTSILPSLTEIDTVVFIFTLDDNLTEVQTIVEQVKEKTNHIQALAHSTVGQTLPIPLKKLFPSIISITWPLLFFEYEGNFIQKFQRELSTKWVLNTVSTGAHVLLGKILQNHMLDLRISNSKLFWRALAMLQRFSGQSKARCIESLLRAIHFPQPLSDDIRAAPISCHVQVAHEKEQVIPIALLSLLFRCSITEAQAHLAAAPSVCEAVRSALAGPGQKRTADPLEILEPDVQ
Chain of ATP-dependent DNA helicase Q1 (Homo sapiens) (P46063 whole entry, looked up): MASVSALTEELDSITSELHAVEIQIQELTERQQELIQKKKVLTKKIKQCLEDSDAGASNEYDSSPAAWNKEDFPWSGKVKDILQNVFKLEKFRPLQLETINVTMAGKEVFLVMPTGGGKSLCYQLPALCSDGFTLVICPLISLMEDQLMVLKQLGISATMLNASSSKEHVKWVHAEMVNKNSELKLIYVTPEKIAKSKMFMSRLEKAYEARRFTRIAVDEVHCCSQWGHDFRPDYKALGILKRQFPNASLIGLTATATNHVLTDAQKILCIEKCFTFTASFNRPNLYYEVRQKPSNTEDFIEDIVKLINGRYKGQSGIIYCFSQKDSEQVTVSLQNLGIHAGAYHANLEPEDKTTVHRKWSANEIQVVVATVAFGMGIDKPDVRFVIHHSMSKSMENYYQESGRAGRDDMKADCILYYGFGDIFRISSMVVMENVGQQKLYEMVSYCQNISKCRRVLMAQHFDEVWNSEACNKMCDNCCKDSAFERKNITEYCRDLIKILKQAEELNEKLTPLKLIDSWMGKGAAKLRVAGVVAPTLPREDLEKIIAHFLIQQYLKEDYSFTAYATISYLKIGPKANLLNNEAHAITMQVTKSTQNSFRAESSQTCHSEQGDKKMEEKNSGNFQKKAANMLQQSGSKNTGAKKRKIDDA
Chain of Parathyroid hormone/parathyroid hormone-related peptide receptor (Homo sapiens) (Q03431 whole entry, looked up): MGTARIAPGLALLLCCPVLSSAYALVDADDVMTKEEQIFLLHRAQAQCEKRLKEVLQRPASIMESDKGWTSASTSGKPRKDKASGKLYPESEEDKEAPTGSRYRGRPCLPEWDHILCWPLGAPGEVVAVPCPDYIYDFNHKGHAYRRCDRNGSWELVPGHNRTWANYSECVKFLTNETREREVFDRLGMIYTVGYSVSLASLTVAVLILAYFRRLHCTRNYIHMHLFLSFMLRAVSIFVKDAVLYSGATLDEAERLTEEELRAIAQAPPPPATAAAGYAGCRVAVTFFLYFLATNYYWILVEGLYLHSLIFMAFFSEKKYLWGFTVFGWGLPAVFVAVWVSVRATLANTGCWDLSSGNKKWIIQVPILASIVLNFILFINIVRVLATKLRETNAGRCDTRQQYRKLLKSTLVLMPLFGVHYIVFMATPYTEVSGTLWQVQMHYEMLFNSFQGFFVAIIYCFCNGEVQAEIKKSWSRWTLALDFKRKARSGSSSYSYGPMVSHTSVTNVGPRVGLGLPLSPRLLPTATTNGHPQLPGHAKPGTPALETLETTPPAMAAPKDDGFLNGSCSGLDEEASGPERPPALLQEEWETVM

CCCCCCCC1=Cc2ccc(F)cc2C(C(C(=O)OC)C(=O)OC)N1C(=O)OC (stereo not given)
inactive: Potency [1] | Potency [2]

COC(=O)[C@@H]1[C@@H](c2ccccc2)NC(=O)N(CCc2cc(OC)c(OC)c(OC)c2)[C@@H]1C
inactive: Potency [1] | Potency [2]

CCc1cc2c(nc1CC)CCN(CCC(C)=NO[C@@H]1O[C@H](COC(C)=O)[C@@H](OC(C)=O)[C@H](OC(C)=O)[C@@H]1OC(C)=O)C2
inactive: Potency [1] | Potency [2]

CSc1nc(N)c2ncn([C@@H]3O[C@H](COP(=O)(O)OP(=O)(O)OP(=O)(O)O)C(O)[C@H]3O)c2n1 (stereo not given in full)
active: Potency [3] 50.1 µM

C[C@@H]1C=CCC(=O)N[C@@H](c2cccc(Br)c2)[C@H](C)C=CCC(=O)N[C@@H]1c1cccc(Br)c1
inactive: Potency [1] | Potency [2]

COC(=O)CC=C1c2ccccc2[C@@H](O)[C@@H]1C
inactive: Potency [1] | Potency [2]

N.N.N.N.N.N.N.N.N.N.N.N.N.N.O.O.[Cl-].[Cl-].[Cl-].[Cl-].[Cl-].[Cl-].[Ru+4].[Ru+5].[Ru+5]
active: Potency [3] 44.7 µM

O=S(=O)(N[C@H]1CO[C@H]2[C@@H]1OC[C@@H]2Nc1nccc(-c2ccc3c(c2)OCO3)n1)c1ccc2ccccc2c1
active: Potency (Furin (Homo sapiens)) 55.5 µM

Fc1ccccc1-c1nc(-c2ccccc2)oc1NCc1ccccc1
inactive: Potency [1] | Potency [2]

C/C=C/CC(C)C(O)C1C(=O)NC(CC)C(=O)N(C)CC(=O)N(C)C(CC(C)C)C(=O)NC(C(C)C)C(=O)N(C)C(CC(C)C)C(=O)NC(C)C(=O)NC(C)C(=O)N(C)C(CC(C)C)C(=O)N(C)C(CC(C)C)C(=O)N(C)C(C(C)C)C(=O)N1C (stereo not given)
inactive: outcome [4] | Potency [5] | Potency [6] | outcome [7] | outcome [8] | outcome [9] | outcome [10] | Potency [3] | Potency [11] | Potency [12] | Potency [13] | Potency [14] | outcome [15] | Potency [16] | outcome [17] | Potency (Papain (Carica papaya)) | Potency [19] | Potency [20] | Potency [21] | Potency [22] | Potency [23] | Z-AUC [24] -0.474
0.0499: Z-AUC ([24]; measured here: PEO4 Z-AUC)
active: Potency [18] 7.84 µM
0.643: Z-AUC ([24]; measured here: PEO1 parental Z-AUC)
